Source: PubChem BioAssay (NCATS)
Inconclusive results are not listed. Entries that show only a call come without a potency. The source made the active and inactive calls. Calls come from the whole dose curve; as a rule, active = well fitted inhibition curve with a large enough effect; inconclusive = small, poorly fitted or top-dose-only effect; inactive = flat fitted curve, though single readings scatter.

tested on: CP329; assay: qHTS profiling for inhibitors of Plasmodium falciparum proliferation (AID 504749); note: nearly all actives have a fitted effect of over 60% in size; conditions: P. falciparum in erythrocytes, SYBR Green DNA, 72 h; series mostly up to 28.7 µM
Outline: (§1)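 P. falciparum-infected erythrocytes (0.3% parasitemia, 2.5% hematocrit final) were exposed to compounds for 72 h at 37 C in 5% CO2, then lysed with SYBR Green buffer overnight at room temperature; parasite DNA fluorescence was normalized to artemisinin and DMSO controls.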
Potency is the fitted concentration of half-maximal effect.

Question: `COc1ccc(OC)c(C(O)C(C)N)c1` (stereo not drawn) was tested. Which Potency did it give?
Answer: inactive

Question: Which Potency does the source give for `CCON=O` here?
Answer: inactive

Question: For `CCCCCl`, which Potency is on record?
Answer: inactive

Question: Which Potency does the source give for `COC([CH2][Hg])CNC(=O)c1ccccc1OCC(=O)O` (stereo not drawn) here?
Answer: inactive

Question: `CC(C)(O)C1C2OC(=O)C1C1(O)CC3OC34C(=O)OC2C14C` (stereo not drawn) was tested. Which Potency did it give?
Answer: inactive

Question: `C[CH2][Hg][S]c1ccccc1C(=O)O` was tested. Which Potency did it give?
Answer: 1690 nM (active)

Question: For `O=C1C2CC=CCC2C(=O)N1SC(Cl)(Cl)Cl` (stereo not drawn), which Potency is on record?
Answer: inactive

Question: With `N#CN` as the compound, how does the Potency read?
Answer: inactive

Question: Which Potency does the source give for `O=C1CCCCC1CN1CCCCC1` (stereo not drawn) here?
Answer: inactive

Question: How did the Potency turn out when `CN1C2CCC1CC(OC(c1ccccc1)c1ccc(Cl)cc1)C2` (stereo not drawn) was run?
Answer: 13500 nM (active)

Question: For `COC1=CC=C2[C@H]3Cc4ccc(OC)c5c4[C@@]2(CCN3C)[C@H]1O5`, which Potency is on record?
Answer: inactive

Question: With `S=C=S` as the compound, how does the Potency read?
Answer: inactive

Question: How did the Potency turn out when `O=[N+]([O-])C(Br)(CO)CO` was run?
Answer: inactive

Question: With `COc1ccc2c3c1O[C@H]1C(=O)CC[C@H]4[C@@H](C2)N(C)CC[C@]314` as the compound, how does the Potency read?
Answer: inactive

Question: With `CC(=O)O[C@H]1CC[C@H]2[C@@H]3CCC4=CC(=O)CCC4=C3C=C[C@]12C` as the compound, how does the Potency read?
Answer: inactive

Question: With `CCCCCCCCOC(=O)c1ccccc1C(=O)OCCCCCCCC` as the compound, how does the Potency read?
Answer: inactive

Question: For `O=C1CCO1`, which Potency is on record?
Answer: inactive

Question: `O=C(CS(=O)C(c1ccccc1)c1ccccc1)NO` (stereo not drawn) was tested. Which Potency did it give?
Answer: inactive

Question: `C=CCN1CC[C@]23c4c5ccc(O)c4O[C@H]2[C@@H](O)C=C[C@H]3[C@H]1C5` was tested. Which Potency did it give?
Answer: inactive

Question: Which Potency does the source give for `O=c1[nH]cc(N(CCCl)CCCl)c(=O)[nH]1` here?
Answer: inactive

Question: With `C/C(=C\c1csc(C)n1)[C@@H]1C[C@@H]2O[C@]2(C)CCC[C@H](C)[C@H](O)[C@@H](C)C(=O)C(C)(C)[C@@H](O)CC(=O)O1` as the compound, how does the Potency read?
Answer: 3.4 nM (active)

Question: How did the Potency turn out when `CCC(N)Cc1c[nH]c2ccccc12` (stereo not drawn) was run?
Answer: inactive

Question: How did the Potency turn out when `C#CC(C)(O)CC` (stereo not drawn) was run?
Answer: inactive

Question: For `CCCCNCC(O)c1ccc(O)cc1` (stereo not drawn), which Potency is on record?
Answer: inactive

Question: For `O[C@H]1[C@H]2[C@H](O)CCCN2C[C@H]1O`, which Potency is on record?
Answer: inactive

Question: With `C=CCN1CCC23c4c5ccc(O)c4O[C@H]2C(=O)CC[C@@]3(O)C1C5` (stereo partly drawn) as the compound, how does the Potency read?
Answer: inactive

Question: `CC(=O)OO` was tested. Which Potency did it give?
Answer: inactive

Question: `CCCC(=O)OC(C(Cl)(Cl)Cl)P(=O)(OC)OC` (stereo not drawn) was tested. Which Potency did it give?
Answer: inactive

Question: For `[N-]=[N+]=CC(=O)OCC(N)C(=O)O` (stereo not drawn), which Potency is on record?
Answer: inactive

Question: With `CC(C)CCON=O` as the compound, how does the Potency read?
Answer: inactive

Question: For `CC(C)(C)c1cc(O)ccc1O`, which Potency is on record?
Answer: inactive

Question: For `COCC(C)N(C(=O)CCl)c1c(C)csc1C` (stereo not drawn), which Potency is on record?
Answer: inactive

Question: `C[N+]1(C)CCCCC1COC(=O)C(O)(c1ccccc1)c1ccccc1` (stereo not drawn) was tested. Which Potency did it give?
Answer: inactive

Question: How did the Potency turn out when `CCC1(c2ccccc2)C(=O)NC(=O)NC1=O` was run?
Answer: inactive

Question: `C[N+]1(C)C2CCC1CC(OC(=O)c1c[nH]c3ccccc13)C2` (stereo not drawn) was tested. Which Potency did it give?
Answer: inactive

Question: `O=S(=O)(O)c1cc(O)ccc1O` was tested. Which Potency did it give?
Answer: inactive

Question: With `FC(F)OC(F)(F)C(F)Cl` (stereo not drawn) as the compound, how does the Potency read?
Answer: inactive

Question: `CNC1(c2ccccc2Cl)CCCCC1=O` (stereo not drawn) was tested. Which Potency did it give?
Answer: inactive

Question: With `c1ccc2sc(SNC3CCCCC3)nc2c1` as the compound, how does the Potency read?
Answer: inactive

tested on: CP335; assay: as above; conditions: P. falciparum in erythrocytes, SYBR Green DNA, 72 h; series mostly up to 28.7 µM
Outline: as §1

Question: Which Potency does the source give for `COc1ccc(OC)c(C(O)C(C)N)c1` (stereo not drawn) here?
Answer: inactive

Question: How did the Potency turn out when `CCON=O` was run?
Answer: inactive

Question: How did the Potency turn out when `CCCCCl` was run?
Answer: inactive

Question: Which Potency does the source give for `COC([CH2][Hg])CNC(=O)c1ccccc1OCC(=O)O` (stereo not drawn) here?
Answer: inactive

Question: How did the Potency turn out when `CC(C)(O)C1C2OC(=O)C1C1(O)CC3OC34C(=O)OC2C14C` (stereo not drawn) was run?
Answer: inactive

Question: With `C[CH2][Hg][S]c1ccccc1C(=O)O` as the compound, how does the Potency read?
Answer: 1350 nM (active)

Question: For `O=C1C2CC=CCC2C(=O)N1SC(Cl)(Cl)Cl` (stereo not drawn), which Potency is on record?
Answer: inactive

Question: For `N#CN`, which Potency is on record?
Answer: inactive

Question: With `O=C1CCCCC1CN1CCCCC1` (stereo not drawn) as the compound, how does the Potency read?
Answer: inactive

Question: With `CN1C2CCC1CC(OC(c1ccccc1)c1ccc(Cl)cc1)C2` (stereo not drawn) as the compound, how does the Potency read?
Answer: 6010 nM (active)

Question: How did the Potency turn out when `COC1=CC=C2[C@H]3Cc4ccc(OC)c5c4[C@@]2(CCN3C)[C@H]1O5` was run?
Answer: inactive

Question: With `S=C=S` as the compound, how does the Potency read?
Answer: inactive

Question: For `O=[N+]([O-])C(Br)(CO)CO`, which Potency is on record?
Answer: inactive

Question: How did the Potency turn out when `COc1ccc2c3c1O[C@H]1C(=O)CC[C@H]4[C@@H](C2)N(C)CC[C@]314` was run?
Answer: inactive

Question: Which Potency does the source give for `CC(=O)O[C@H]1CC[C@H]2[C@@H]3CCC4=CC(=O)CCC4=C3C=C[C@]12C` here?
Answer: inactive

Question: How did the Potency turn out when `CCCCCCCCOC(=O)c1ccccc1C(=O)OCCCCCCCC` was run?
Answer: inactive

Question: With `O=C1CCO1` as the compound, how does the Potency read?
Answer: inactive

Question: `O=C(CS(=O)C(c1ccccc1)c1ccccc1)NO` (stereo not drawn) was tested. Which Potency did it give?
Answer: inactive

Question: How did the Potency turn out when `C=CCN1CC[C@]23c4c5ccc(O)c4O[C@H]2[C@@H](O)C=C[C@H]3[C@H]1C5` was run?
Answer: inactive

Question: `O=c1[nH]cc(N(CCCl)CCCl)c(=O)[nH]1` was tested. Which Potency did it give?
Answer: inactive

Question: `C/C(=C\c1csc(C)n1)[C@@H]1C[C@@H]2O[C@]2(C)CCC[C@H](C)[C@H](O)[C@@H](C)C(=O)C(C)(C)[C@@H](O)CC(=O)O1` was tested. Which Potency did it give?
Answer: 1.2 nM (active)

Question: `CCC(N)Cc1c[nH]c2ccccc12` (stereo not drawn) was tested. Which Potency did it give?
Answer: inactive

Question: With `C#CC(C)(O)CC` (stereo not drawn) as the compound, how does the Potency read?
Answer: inactive

Question: For `CCCCNCC(O)c1ccc(O)cc1` (stereo not drawn), which Potency is on record?
Answer: inactive

Question: For `O[C@H]1[C@H]2[C@H](O)CCCN2C[C@H]1O`, which Potency is on record?
Answer: inactive

Question: How did the Potency turn out when `C=CCN1CCC23c4c5ccc(O)c4O[C@H]2C(=O)CC[C@@]3(O)C1C5` (stereo partly drawn) was run?
Answer: inactive

Question: How did the Potency turn out when `CC(=O)OO` was run?
Answer: inactive

Question: Which Potency does the source give for `CCCC(=O)OC(C(Cl)(Cl)Cl)P(=O)(OC)OC` (stereo not drawn) here?
Answer: inactive

Question: With `[N-]=[N+]=CC(=O)OCC(N)C(=O)O` (stereo not drawn) as the compound, how does the Potency read?
Answer: inactive

Question: `CC(C)CCON=O` was tested. Which Potency did it give?
Answer: inactive

Question: With `CC(C)(C)c1cc(O)ccc1O` as the compound, how does the Potency read?
Answer: 5360 nM (active)

Question: For `COCC(C)N(C(=O)CCl)c1c(C)csc1C` (stereo not drawn), which Potency is on record?
Answer: inactive

Question: For `C[N+]1(C)CCCCC1COC(=O)C(O)(c1ccccc1)c1ccccc1` (stereo not drawn), which Potency is on record?
Answer: inactive

Question: For `CCC1(c2ccccc2)C(=O)NC(=O)NC1=O`, which Potency is on record?
Answer: inactive

Question: Which Potency does the source give for `C[N+]1(C)C2CCC1CC(OC(=O)c1c[nH]c3ccccc13)C2` (stereo not drawn) here?
Answer: inactive

Question: With `O=S(=O)(O)c1cc(O)ccc1O` as the compound, how does the Potency read?
Answer: inactive

Question: `FC(F)OC(F)(F)C(F)Cl` (stereo not drawn) was tested. Which Potency did it give?
Answer: inactive

Question: How did the Potency turn out when `CNC1(c2ccccc2Cl)CCCCC1=O` (stereo not drawn) was run?
Answer: inactive

Question: Which Potency does the source give for `c1ccc2sc(SNC3CCCCC3)nc2c1` here?
Answer: inactive
